Screens deposited in PubChem BioAssay by several laboratories.
NadD block: NadD (S. aureus) enzyme inhibition. actives 0.78% (n = 360,000). inhibition, % at 20 µM. purified NadD enzyme, colorimetric absorbance read-out; in the data active means inhibition above about 26%
Exocytosis inh: lytic granule exocytosis inhibition | actives 0.66% (n = 360,000) | AID 651702 | inhibition, % at 10 µM | TALL-104 LAMP-1 surface exposure, flow cytometry; cells stimulated with thapsigargin and PMA;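 active means inhibition above about 55%, limit read from the data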
PP1 inh: PP1-alpha (human) inhibition in PP5 counter-screen. actives 0.9% (n = 320,000). P62136. purified PP1alpha, OMFP fluorescence. inhibition, % at 6.7 µM;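 active means inhibition above the mean inhibition of all tested compounds plus 3 SD, computed separately for each screening campaign, cut at about 15% in these data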
GRK2 inh: inhibitors of human GRK2 displacing RNA aptamer | bead flow cytometry, FAM-aptamer displacement from GRK2 | inhibition of aptamer binding, % at 10 µM | actives 0.59% (n = 330,000) | P25098;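 active means inhibition of aptamer binding above 40%, roughly 3 SD of noise, on plates passing a quality check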;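 further: median bead fluorescence of bound FAM aptamer so fluorescent compounds give negative values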
B2AR ag: agonists of human beta-2 adrenergic receptor inducing internalization; Am2.2-beta2AR cells, FAP receptor internalization, flow cytometry; AID 504454; response, % (concentration not given with the values); P07550; actives 0.43% (n = 340,000);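 active means response above a set limit, near 3 SD of response in nonfluorescent compounds, cut at about 42% in these data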
Target sequence (P07550 whole entry, looked up): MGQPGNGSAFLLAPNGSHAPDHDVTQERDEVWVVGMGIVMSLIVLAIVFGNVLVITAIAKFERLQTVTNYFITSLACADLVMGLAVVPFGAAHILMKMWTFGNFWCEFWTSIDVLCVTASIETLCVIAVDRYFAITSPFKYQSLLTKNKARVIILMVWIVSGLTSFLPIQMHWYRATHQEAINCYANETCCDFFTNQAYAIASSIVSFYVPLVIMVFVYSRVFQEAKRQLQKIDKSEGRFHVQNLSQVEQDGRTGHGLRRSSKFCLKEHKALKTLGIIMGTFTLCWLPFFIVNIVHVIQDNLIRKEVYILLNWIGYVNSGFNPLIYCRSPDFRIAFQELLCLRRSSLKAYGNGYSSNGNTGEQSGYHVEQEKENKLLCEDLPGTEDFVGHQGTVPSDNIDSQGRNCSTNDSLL
PP1 confirm: human PP1 phosphatase inhibition, confirmation; AID 2358; purified PP1alpha, OMFP substrate fluorescence; shares compounds with PP1 inh; inhibition, % at 6.7 µM; actives 52% (n = 1,900);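 active means mean PP1 inhibition above a set limit taken from the earlier primary screen, cut at about 15% in these data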
PP5 inh counter: counter-screen for PP1 inhibitors: human PP5 phosphatase inhibition; shares compounds with PP1 inh; purified PP5c, OMFP fluorescence; inhibition, % at 6.7 µM; actives 4% (n = 1,900);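 active means mean PP5 inhibition over triplicate wells above about 9.5% taken from the earlier PP1 screen, limit read from the data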
Starred values were filed as active, the others as inactive. Only some compounds are listed: those with a hit (about 2.9% of all), similar ones and a draw of the others.

What do the screens show for `O=C1Nc2cc(C(=O)N3CCN(c4ccccc4F)CC3)ccc2NC1CSCc1ccccc1F` (configuration not stated)?
PP1 inh: 18.5*; GRK2 inh: 0.0; PP1 confirm: 32.5*; PP5 inh counter: 1.0

How did CCN(CC)C(=O)/C(=C/c1cn(S(=O)(=O)N(C)C)c2ccccc12)NC(=O)c1ccc(OC)cc1 do in these assays?
NadD block: -1.3; Exocytosis inh: -6.0; PP1 inh: 27.1*; GRK2 inh: 0.0; B2AR ag: -0.1; PP1 confirm: 22.5*; PP5 inh counter: -2.0

What do the screens show for `CCCCc1cc(=O)oc2cc(OC(C)C(=O)NCC3CCC(C(=O)O)CC3)c(Cl)cc12` (configuration not stated)?
NadD block: 4.8; Exocytosis inh: -0.2; PP1 inh: 54.3*; GRK2 inh: 0.0; B2AR ag: -3.6; PP1 confirm: -2.9; PP5 inh counter: -3.5

Results for COc1ccc(/C=N/N2C(=O)CSC2=S)cc1Br ?
NadD block: 7.6; Exocytosis inh: 4.5; PP1 inh: 25.1*; GRK2 inh: 3.0; B2AR ag: -6.0; PP1 confirm: 22.1*; PP5 inh counter: 0.6

How did COCCn1c(C)cc(C2=NNC(=Nc3ccc(OC)cc3)SC2)c1C do in these assays?
NadD block: 27.7; Exocytosis inh: -1.0; PP1 inh: 20.5*; GRK2 inh: 0.0; B2AR ag: 20.6; PP1 confirm: 8.2; PP5 inh counter: -2.8

How did CC(Oc1cccc(Cl)c1)C(=O)Nc1nc(-c2ccccn2)cs1 (configuration not stated) do in these assays?
NadD block: 3.2; Exocytosis inh: 2.8; PP1 inh: 29.6*; GRK2 inh: 0.0; B2AR ag: 0.9; PP1 confirm: 35.5*; PP5 inh counter: 2.1

What do the screens show for `Fc1ccc(Oc2nc(-c3ccccn3)nc3ccccc23)cc1`?
NadD block: 3.8; Exocytosis inh: 0.1; PP1 inh: 17.7*; GRK2 inh: 1.0; B2AR ag: -21.2; PP1 confirm: 23.2*; PP5 inh counter: -2.7

How did O=C(Nc1cccnc1)c1ccc(Cl)c(S(=O)(=O)N2CCCC2)c1 do in these assays?
NadD block: -2.9; Exocytosis inh: -3.5; PP1 inh: 37.8*; GRK2 inh: 3.0; B2AR ag: -10.2; PP1 confirm: -3.7; PP5 inh counter: -8.0

What do the screens show for `Cc1ccc(-c2csc(/C=C3/SC(C)C(=O)N3CC(=O)Nc3ccccc3F)n2)cc1` (configuration not stated)?
NadD block: 21.6; Exocytosis inh: 4.2; B2AR ag: 0.7

Results for Cc1ccc2[nH]cc(CCNC(=O)/C=C/c3ccco3)c2c1 ?
NadD block: -6.7; Exocytosis inh: 3.3; PP1 inh: -7.3; GRK2 inh: 9.0; B2AR ag: -3.9

Results for CC1(C)CC(=O)C(C=NCC2CCNCC2)=C(O)C1 ?
NadD block: -0.8; Exocytosis inh: 1.2; PP1 inh: 1.9; GRK2 inh: 3.0; B2AR ag: 0.9

Results for Cn1c(=O)c2[nH]c(SCC(=O)c3ccc(F)cc3)nc2n(C)c1=O ?
NadD block: -5.6; Exocytosis inh: -1.8; PP1 inh: 0.7; GRK2 inh: 0.0; B2AR ag: -1.0

Results for CCCCCN(C(=O)NC(=O)Nc1ccc(C)cc1)S(=O)(=O)c1ccccc1 ?
NadD block: -1.9; Exocytosis inh: 1.5; PP1 inh: -1.8; GRK2 inh: 0.0; B2AR ag: -2.2

Results for CC(C)(C)CC(C)(C)c1ccc(OCCOCC[N+](C)(C)Cc2ccccc2)cc1 ?
NadD block: 14.8; Exocytosis inh: 7.1; PP1 inh: 20.8*; GRK2 inh: 0.0; B2AR ag: 12.0; PP1 confirm: 0.3; PP5 inh counter: 2.7
